Compound activity as filed in PubChem.
PLK1 PBD block: qHTS for Inhibitors of PLK1-PDB (polo-like kinase 1 - polo-box domain): Primary Screen | Serine/threonine-protein kinase PLK1 (Homo sapiens), P53350 | Plk1 PBD binding of FITC phosphopeptide, fluorescence polarization | Potency, µM, for the others: max response, negative = inhibition, actives largely listed as inhibitors | 2.8% of 360,000 active; further: series mostly up to about 57 µM; nearly all actives have a fitted effect of over 65% in size
Tau ThT inhib: qHTS for Inhibitors of Tau Fibril Formation, Thioflavin T Binding; recombinant tau K18 P301L, heparin-induced fibrillization, ThT fluorescence; Potency, µM (top dose mostly 57.4 µM), for the others: top-dose activity, negative = inhibition, most hits filed as inhibitors; 2.1% of 270,000 active; further: nearly all actives have a fitted effect of over 55% in size
Target sequence (P10636 561-689 P618L limits assumed): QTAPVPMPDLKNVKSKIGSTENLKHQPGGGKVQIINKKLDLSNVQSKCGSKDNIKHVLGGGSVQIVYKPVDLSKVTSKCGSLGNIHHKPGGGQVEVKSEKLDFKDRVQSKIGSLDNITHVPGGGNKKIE
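In this qHTS, human K18 P301L tau is incubated with compound and heparin for 6 hr at 37 C, and Thioflavin T fluorescence then reports fibril load.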
VDR inhibitor: Inhibitors of the vitamin D receptor (VDR): qHTS. Vitamin D3 receptor (Homo sapiens), P11473. VDR-SRC2-3 peptide fluorescence polarization, 2 h. Potency, µM, for the others: max response, negative = inhibition, usual class: inhibitors. 0.93% of 400,000 active. AID 504847, 2011
Target sequence (P11473 whole entry, looked up): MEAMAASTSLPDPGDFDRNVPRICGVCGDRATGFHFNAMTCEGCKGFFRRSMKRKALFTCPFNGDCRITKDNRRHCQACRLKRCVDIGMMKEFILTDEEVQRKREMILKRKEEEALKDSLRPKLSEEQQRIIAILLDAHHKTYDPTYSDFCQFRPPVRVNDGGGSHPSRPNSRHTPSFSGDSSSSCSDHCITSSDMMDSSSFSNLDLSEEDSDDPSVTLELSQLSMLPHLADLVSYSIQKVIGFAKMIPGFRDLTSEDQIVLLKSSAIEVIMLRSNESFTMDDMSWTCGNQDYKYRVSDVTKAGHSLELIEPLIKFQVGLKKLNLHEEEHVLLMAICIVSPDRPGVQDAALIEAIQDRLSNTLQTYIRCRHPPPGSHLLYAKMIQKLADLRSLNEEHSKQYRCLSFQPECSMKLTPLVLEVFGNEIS
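FP read-out; VDR + SRC2-3 coactivator peptide; 23 nl compound by pintool; 2 h RT incubation; reagents held at 4 deg C, protected from light.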
Tau fibril FP: qHTS for Inhibitors of Tau Fibril Formation, Fluorescence Polarization | 0.39% of 280,000 active | K18 P301L tau heparin fibrillization, Alexa594 FP, 6 h | Microtubule-associated protein tau (Homo sapiens), P10636 | Potency, µM (top dose mostly 57.7 µM), for inactives: at the highest dose activity, negative = inhibition, actives largely listed as inhibitors; further: nearly all actives have a fitted effect of over 55% in size
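Human tau K18 […] P301L fragment, 15 uM unlabeled plus 0.24 uM Alexa 594-labeled tau (final), with compound and 20 uM heparin in 100 mM sodium acetate pH 7; 6 hr at 37 C, then Alexa 594 FP read.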
Sfp PPTase inh: qHTS Assay for Inhibitors of Bacillus subtilis Sfp phosphopantetheinyl transferase (PPTase); 3.5% of 310,000 active; 4'-phosphopantetheinyl transferase ffp (Bacillus subtilis), Q9F4F7; Biochemical Sfp PPTase activity, qHTS; AID 1490, 2009; Potency, µM, without a hit: largest response in the series, negative = inhibition, hits mostly inhibitors;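 further: the enzyme is Sfp with the accession as filed and its product quenches rhodamine fluorescence; 0% = enzyme reaction without inhibitor and -100% = no enzyme wells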
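Fluorescence-quenching assay with 15 nM Sfp, 5 uM rhodamine-CoA and 12.5 uM BHQ-2-labelled ybbR peptide in pH 7.6 Hepes/MgCl2 buffer. Enzyme was pre-incubated with compound for 15 min at room temperature. Rate was taken from the 30-min fluorescence change (525/598 nm).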
Tau fluor counter: Counterscreen qHTS for Inhibitors of Tau Fibril Formation, Fluorescence Polarization; tau K18 P301L (four-repeat tau fragment) Alexa594 fluorescence, heparin fibrillization; Potency, µM (doses to about 57.7 µM), without a hit: at the top dose activity change, negative = decrease; 0.93% of 280,000 active; AID 1463, 2008; further: nearly all actives have a fitted effect of over 55% in size
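Human K18 P301L tau (15 uM unlabeled plus 0.24 uM Alexa 594-labeled, final) in 100 mM sodium acetate pH 7 was mixed with compound and 20 uM heparin and incubated 6 hr at 37 C.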
An asterisk follows results filed as active; ? = inconclusive; . = no result given; [ ] = dose if it differs, or a comment. The list is not random: actives were taken first. Their share in the collection is about 6%. The call rests on the fitted dose curve; in most records, active means well fitted curve in the direction sought with a large enough effect; inconclusive means small, poorly fitted or top-dose-only effect, or another doubt; inactive means no such curve, though single readings can be large; an effect the other way counts as inactive or inconclusive. Unless noted, on the % scale 0 is the no-effect control and ±100 the full control effect; potency means the concentration at half of the fitted maximal effect.

SMILES	PLK1 PBD block	Tau ThT inhib	VDR inhibitor	Tau fibril FP	Sfp PPTase inh	Tau fluor counter
CC1(C)CC(=O)C2=C(C1)NC(Nc1nc3ccccc3o1)=NC2c1cccnc1 (stereo not given)	.	.	6.5%	.	.	.
CCCn1c(SCC(=O)NCc2ccc(F)cc2)n[nH]c1=O	21.2µM*	7.1%	3.4%	2.3%	19.8%	8.4%
Cc1cccc(NC(=O)CCCc2ccccc2)c1	0.8%	.	-4.9%	.	-1.8%	.
Cc1ccc(/C=C/C(=O)N2CCN(Cc3ccccc3)CC2)o1	-16.0%	?	-8.0%	-12.5%	-101.3%	-2.6%
CCOC(=O)c1c(NC(=O)Cn2c(C)nc3ccccc32)sc2c1CCC2	-5.8%	-10.1%	-0.1%	-4.1%	-2.2%	-0.5%
Cc1ccc2c(c1)/C(=C/c1ccccc1)C(=O)N2	-16.0%	.	?	.	-9.0%	.
CCc1ccc([C@@H]2C[C@H]3[C@@H](CN2S(=O)(=O)c2ccc(C)cc2)C(=O)C[C@@H](c2cccc(Cl)c2)N3S(=O)(=O)c2ccc(C)cc2)cc1	-29.6%	.	.	.	.	.
N=C1N(/N=C/c2ccccc2)C(=Nc2ccccc2)C(=S)N1c1ccccc1	1.7%	?	-6.2%	?	31.6µM*	-24.5%
FC(F)(F)c1cccc(N2CCN(c3nc4ccccc4n4cnnc34)CC2)c1	.	?	-2.0%	2.1%	.	?
Cc1c(C(=O)NC(=S)Nc2ccc(NC(=O)c3cccs3)cc2)oc2ccccc12	-5.6%	?	-18.8%	4.8%	8.91µM*	?
CCCCCc1cc(=O)oc2c(C(CCN3CCCC(C)C3)c3ccc(N(C)C)cc3)c(OC)cc(OC)c12 (stereo not given)	1.4%	?	-1.6%	0.1%	56.2µM*	?
O=S1(=O)N=C(Nc2nncs2)c2ccccc21	23.8µM*	?	-24.0%	?	50.1µM*	-13.6%
CC(C)CN1CCC(=O)N([C@H](CSc2ccccc2)Cc2ccccc2)CC1	21.2µM*	.	?	.	4.9%	.
COc1ccc(-c2nc(-c3ccccc3)c(-c3ccccc3)[nH]2)cc1Br	.	?	-1.7%	?	.	?
CN(C)CCCn1c(SCC(=O)Nc2nc(-c3cccc(Br)c3)cs2)nc2ccccc2c1=O	-12.1%	?	7.2%	-13.1%	44.7µM*	-7.5%
O=c1[nH]c2c(s1)C=Nc1ccccc1N2	13.4µM*	-15.5%	4.0%	-10.1%	10.2%	-16.5%
COCCCn1c(SCC(=O)NC(C)C)nnc1-c1ccccc1	7.52µM*	11.0%	-18.1%	-1.5%	18.1%	7.0%
O=C(CSc1nc2c(c(=O)[nH]1)CCC2)Nc1cccc(O)c1	.	-2.4%	10.0%	-10.8%	.	-12.0%
COc1ccc(NC(=O)CS(=O)(=O)c2cn(CC(=O)N3CCOCC3)c3ccccc23)cc1OC	-24.3%	.	-0.1%	.	56.2µM*	.
CCOc1ccc(CN(C)C(=O)c2cccc(S(=O)(=O)N3CCCC3)c2)cc1OC	-6.5%	.	-8.8%	.	.	.
Cc1ccc(N/N=C(\C#N)C(=N)N2CCCCCC2)cc1	-4.6%	?	-14.1%	8.6%	-7.2%	-29.2%
CC(C)CCCCCCNC(=S)Nc1ccc(S(=O)(=O)N2CCOCC2)cc1	?	14.5%	-19.9%	25.1µM*	31.3%	?
CSc1nncc(/C(C)=N\Nc2ccccc2C)n1	-5.1%	0.891µM*	-16.4%	-19.7%	0.9%	-15.6%
O=C(CNCC1CCCO1)Nc1ccc(N2CCCCCC2)cc1 (stereo not given)	-2.5%	?	-0.2%	1.6%	56.2µM*	-13.3%
Cc1cccc(Cn2cc(/C=C/[N+](=O)[O-])c3ccccc32)c1	-26.2%	?	?	-5.2%	-7.0%	-12.0%
SMILES	PLK1 PBD block	Tau ThT inhib	VDR inhibitor	Tau fibril FP	Sfp PPTase inh	Tau fluor counter
Cc1ccc(N2CC(NC(=O)c3ccc(S(=O)(=O)N4CCCC4)cc3)CC2=O)cc1C (stereo not given)	.	-8.3%	-2.5%	-5.9%	.	-14.7%
O=[N+]([O-])c1ccc(Oc2ccc(C(F)(F)F)cn2)cc1	-2.7%	-12.6%	-18.3%	-7.5%	14.2%	-18.8%
Cc1cc(-c2ccccc2)c(C#N)c(=S)[nH]1	-25.0%	-7.9%	-18.8%	1.3%	28.2µM*	-0.7%
CN(C)CCCN(C(=O)c1ccc(S(=O)(=O)N2CCc3ccccc3C2)cc1)c1nc2ccc(F)cc2s1	-11.4%	.	1.0%	.	44.7µM*	.
CC(C)c1ccc(/C=N/Nc2ccc(C(=O)O)cc2)cc1	?	?	-0.7%	8.1%	1.4%	-13.4%
COc1ccc(-c2nsc(SCC(=O)Nc3cc(C)on3)n2)cc1	9.47µM*	-7.9%	?	-7.5%	15.8µM*	-3.6%
Cn1cc(/C=N/NC(=O)COc2ccccc2[N+](=O)[O-])c2ccccc21	-7.8%	?	-2.2%	14.8%	35.5µM*	?
O=C(O)CSc1cccc2cccnc12	-20.7%	-5.8%	0.1%	2.5%	56.2µM*	-5.0%
COc1ccc(C(=O)/C=C/c2ccc(N3CCCCC3)c([N+](=O)[O-])c2)c(OC)c1	4.4%	3.98µM*	?	3.9%	-11.0%	?
COc1ccc(NC(=O)c2sc3nc4c(c(-c5ccc(OC)cc5)c3c2N)C(=O)CC(C)(C)C4)cc1	.	-14.4%	-7.2%	-6.6%	.	?
Cc1ccc(C(=O)O/N=C\c2ccc(N3CCCCC3)c([N+](=O)[O-])c2)cc1	1.2%	4.47µM*	-10.4%	11.0%	6.4%	-16.7%
CNC[C@H]1OCc2ccccc2-c2ccccc2C(=O)N([C@H](C)CO)C[C@H]1C	-5.6%	.	.	.	.	.
NC(=O)c1cc(S(=O)(=O)N2CCc3ccccc3C2)cs1	21.2µM*	.	?	.	0.4%	.
O=C1CC(=O)OC(c2ccc([N+](=O)[O-])cc2)O1	5.97µM*	.	.	.	.	.
Cn1c(=O)cc(SCC(=O)NCCc2ccc(Cl)cc2)c2cc(Cl)ccc21	.	-5.2%	-19.8%	1.0%	.	-17.1%
Cn1c(=O)c2c([nH]c(=S)n2CCCc2ccccc2)n(C)c1=O	-29.9%	.	79.4µM*	.	50.1µM*	.
O=C(CNc1ccccc1)N/N=C/c1ccc2c(c1)OCO2	23.8µM*	?	-20.8%	6.1%	-1.2%	-12.8%
O=C(CN1C(=O)CSC1=O)Nc1ccc(F)c(F)c1F	23.8µM*	-9.4%	-17.2%	-8.1%	14.6%	-8.8%
